Bioassay records as filed in PubChem BioAssay.
PD-1 reversal: activators reversing PD-1 mediated T-cell inhibition | primary human CD4 T cells, PD-L1 beads, CellTiter-Glo 96 h | activation, % (concentration not given with the values) | 29,000 tested, under 10 active | AID 2316; call rule not given here
STK33 kin inh: inhibitors of human STK33 kinase; Q9BYT3; 0.44% of 27,000 active; inhibition, % at 12.5 µM; ADP-Glo luminescence, MBP substrate; in the data active = inhibition above about 20%; inconclusive = no clear call, values can overlap the other calls
Target sequence (Q9BYT3 whole entry, looked up): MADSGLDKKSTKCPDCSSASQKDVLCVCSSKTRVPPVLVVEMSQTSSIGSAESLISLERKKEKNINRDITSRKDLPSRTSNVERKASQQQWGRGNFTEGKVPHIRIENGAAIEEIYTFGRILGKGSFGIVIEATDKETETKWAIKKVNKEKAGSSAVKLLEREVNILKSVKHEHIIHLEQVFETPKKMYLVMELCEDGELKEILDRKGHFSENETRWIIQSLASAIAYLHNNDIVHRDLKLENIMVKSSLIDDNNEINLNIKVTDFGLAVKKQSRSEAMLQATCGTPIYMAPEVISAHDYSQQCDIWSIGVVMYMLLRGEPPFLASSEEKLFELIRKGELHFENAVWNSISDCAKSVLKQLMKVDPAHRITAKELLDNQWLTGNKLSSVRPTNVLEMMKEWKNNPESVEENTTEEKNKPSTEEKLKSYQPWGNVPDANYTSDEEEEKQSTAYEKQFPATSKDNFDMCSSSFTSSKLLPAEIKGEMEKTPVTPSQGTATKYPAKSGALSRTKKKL
NOMO-1 viab: STK33 inhibitor candidate reducing NOMO-1 cell viability. NOMO-1 AML viability, CellTiter-Glo luminescence, 72 h. 7.5% of 37,000 active. AID 2330. inhibition, % (no concentration beside the values); in the data active = inhibition above about 80%; inconclusive = no clear call, values can overlap the other calls
A number is an active result; i = inactive; ? = inconclusive; nt = not tested or not shown. The sample as a whole holds a higher share of hits than the screen did.

SMILES	PD-1 reversal	STK33 kin inh	NOMO-1 viab
COc1ccc(CNCCCN2CCOCC2)cc1OC	nt	i	i
C[C@@H]1CN([C@H](C)CO)C(=O)Cc2cc(NS(=O)(=O)c3ccc(F)cc3)ccc2O[C@@H]1CN(C)Cc1ccc2c(c1)OCO2	i	i	i
COc1cccc(OCC(=O)Nc2cccc(Oc3ccc4c(c3)C(=O)NC4=O)c2)c1	i	i	i
C[C@H](CO)N1C[C@H](C)[C@@H](CN(C)Cc2ccc(Cl)c(Cl)c2)Oc2ccc(NS(=O)(=O)c3ccc(F)cc3)cc2C1=O	i	nt	i
CC(C)OC(=O)CCN1C(=O)/C(=C/c2ccccc2)SC1=S	i	nt	i
C[C@H]1CN([C@@H](C)CO)C(=O)Cc2cc(NC(=O)CCC(F)(F)F)ccc2O[C@H]1CN(C)S(=O)(=O)c1ccc(F)cc1	i	i	126
C[C@@H]1CN([C@@H](C)CO)C(=O)Cc2cc(NC(=O)Nc3ccccc3)ccc2O[C@@H]1CN(C)Cc1ccc(Cl)c(Cl)c1	i	i	103.0
C[C@H](CO)N1C[C@H](C)[C@H](CN(C)Cc2ccc(C(=O)Nc3ccccc3N)cc2)Oc2ccc(NS(=O)(=O)c3ccc(Cl)cc3)cc2C1=O	i	nt	96
C[C@@H]1CCCCO[C@H](CN(C)Cc2ccc(C(F)(F)F)cc2)[C@@H](C)CN([C@H](C)CO)C(=O)c2cc(NS(=O)(=O)c3ccc(Cl)cc3)ccc2O1	nt	i	82
C[C@@H]1CN([C@@H](C)CO)C(=O)c2cc(NS(=O)(=O)c3ccccc3)ccc2O[C@H]1CN(C)Cc1ccc(Oc2ccccc2)cc1	i	i	?
Cc1ccc(NC(=O)c2ccc3c(=O)n(Cc4ccco4)c(=S)[nH]c3c2)cc1Cl	i	i	121
C[C@H]1CN([C@@H](C)CO)C(=O)Cc2cc(NC(=O)Nc3ccc(C(F)(F)F)cc3)ccc2O[C@@H]1CN(C)Cc1ccc(C(=O)O)cc1	nt	i	i
C[C@H]1CN([C@@H](C)CO)C(=O)c2cccc(NC(=O)NC3CCCCC3)c2O[C@H]1CN(C)Cc1ccc(Cl)c(Cl)c1	i	nt	i
CNC(=O)CCc1nc(-c2ccc(Cl)cc2)no1	i	i	i
Cc1sc2ncnc(NCCCN3CCOCC3)c2c1-c1ccccc1	nt	i	i
CCC(=O)Nc1cccc(NC(=O)COc2cc(Cl)c(Cl)cc2Cl)c1	nt	i	i
O=C(CCCN1C(=O)c2ccccc2C1=O)Nc1ccc(Nc2ccccc2)cc1	i	i	102
C[C@@H]1CN([C@H](C)CO)C(=O)c2cc(NS(=O)(=O)c3ccc(Cl)cc3)ccc2O[C@H]1CN(C)Cc1ccc(-c2ccccc2)cc1	i	i	i
OC[C@H]1O[C@@H](Oc2ccc3c(c2)OC[C@H]2c4cc5c(cc4O[C@@H]32)OCO5)[C@H](O)[C@@H](O)[C@@H]1O	i	i	i
Cc1cccc(C(=O)Nc2cccc(OCC(=O)O)c2)c1	i	i	i
Cc1cc(S(=O)(=O)Nc2ccc(C(=O)O)cc2)c(C)c(S(=O)(=O)c2ccc(Cl)cc2)c1	i	i	i
CCCCCCCCCC(O)CC(O)CC(O)CC1CC=CC(=O)O1 (stereo unspecified)	i	i	115
COc1ccc(C)cc1N(CC(=O)N1CCN(c2cc(Cl)ccc2C)CC1)S(C)(=O)=O	i	i	i
C[C@@H]1CN([C@H](C)CO)C(=O)c2cc(NS(=O)(=O)c3ccccc3)ccc2O[C@@H]1CN(C)Cc1ccc(Cl)c(Cl)c1	i	nt	i
COc1ccc(NC(=O)Nc2ccc3c(c2)C(=O)N([C@@H](C)CO)C[C@H](C)[C@H](CN(C)Cc2ccncc2)O3)cc1	i	i	103
SMILES	PD-1 reversal	STK33 kin inh	NOMO-1 viab
C[C@@H]1CCCCO[C@@H](CN(C)Cc2ccc(Cl)c(Cl)c2)[C@@H](C)CN([C@H](C)CO)C(=O)c2cc(NS(=O)(=O)c3cccs3)ccc2O1	nt	i	118
N#CC1=C(N)Oc2c(sc3ccccc23)C1c1ccccc1OC(=O)c1ccccc1Cl (stereo unspecified)	i	nt	115
O=C(Nc1ccc(Cl)cc1)NC(Cc1ccccc1)C(=O)O (stereo unspecified)	i	i	i
C=C[C@]1(C)C[C@H](O)[C@H]2C(=C)C(=O)O[C@@H]2[C@H]1C(=C)CO	i	i	i
COc1ccc(CN(C)C[C@H]2Oc3c(NC(=O)C4CCCCC4)cccc3C(=O)N([C@H](C)CO)C[C@H]2C)cc1	i	nt	i
CCc1ccc(NC(=O)CSc2ncnc3sc4c(c23)CCC(C)C4)cc1 (stereo unspecified)	i	i	i
CN1CCCCC1CCN1c2ccccc2Sc2ccc(S(C)=O)cc21 (stereo unspecified)	i	i	i
O=C(Cc1ccccc1[N+](=O)[O-])Nc1ccccc1C(=O)NC1CCCCC1	nt	i	i
C[C@@H]1CN([C@H](C)CO)C(=O)Cc2cc(NC(=O)Cc3ccccc3)ccc2O[C@H]1CN(C)Cc1ccc(C(=O)Nc2ccccc2N)cc1	i	nt	i
Cc1ccc(S(=O)(=O)Nc2ccc3c(c2)CC(=O)N([C@@H](C)CO)C[C@@H](C)[C@@H](CN(C)Cc2ccccc2)O3)cc1	i	i	i
O=C(CSc1ccccc1)Nc1ccc(C(=O)Nc2ccc(Br)cc2C(=O)O)cc1	nt	i	i
COC(=O)c1cc(NC(=S)NCc2cccnc2)cc(C(=O)OC)c1	i	i	106
CC1(O)CC(=O)c2c(ccc3c2C(=O)c2cccc(O)c2C3=O)C1 (stereo unspecified)	i	i	95
CCOc1ccc(C(=O)NC2CCCCC2)cc1	i	nt	i
Cc1cc2nc(Sc3c([N+](=O)[O-])nc(C)n3Cc3ccccc3)[nH]c2cc1C	i	i	107
C[C@H]1CN([C@@H](C)CO)C(=O)c2cccc(NC(=O)C3CCCCC3)c2O[C@H]1CN(C)Cc1ccc(-c2ccccc2)cc1	i	nt	86.9
C[C@H]1CN([C@@H](C)CO)C(=O)Cc2cc(NC(=O)Nc3ccc(C(F)(F)F)cc3)ccc2O[C@H]1CN(C)Cc1ccc(C(F)(F)F)cc1	i	i	136
COc1ccc([Si](C)(C)[C@H]2[C@H](CCn3cc(CCO)nn3)O[C@@]3(C(=O)N(Cc4ccc(N5CCC5=O)cc4)c4ccccc43)[C@@H]2C)cc1	nt	i	nt
O=C(Nc1cccc(C(F)(F)F)c1)Nc1cccc(S(=O)(=O)N2CCOCC2)c1	nt	i	i
COCC1OC(OC(C)(C)C2CCC3(C)C(O2)C(O)CC2(C)/C(=C4\CCC(O)C(C)(CCC(O)C(C)(C)O)C4)CCC23)C(NC(C)=O)C(O)C1O (stereo unspecified)	i	i	i
C[C@@H]1CN([C@H](C)CO)C(=O)Cc2cc(NC(=O)Cc3ccccc3)ccc2O[C@@H]1CN(C)Cc1ccc(C(F)(F)F)cc1	i	i	i
COc1ccc(Cl)cc1N1CCN(CCNC(=O)Nc2ccccc2C)CC1	nt	i	i
Cc1ccc(N(C(C)C(=O)Nc2ccc(Oc3ccccc3)cc2)S(C)(=O)=O)cc1C (stereo unspecified)	i	i	i
O=C(CN(C1CCCCC1)S(=O)(=O)c1ccc(Br)cc1)Nc1c(F)cccc1F	nt	i	i
O=C(CC(C(=O)O)N1CCCCC1)Nc1cccc(Cl)c1 (stereo unspecified)	i	i	i
SMILES	PD-1 reversal	STK33 kin inh	NOMO-1 viab
COc1nnc(-c2ccc(N3CCOCC3)c(NC(=O)COc3ccc(C)cc3)c2)c2ccccc12	i	i	i
Cc1cccc(-c2noc(CN(C(C)C)S(=O)(=O)c3ccc([N+](=O)[O-])cc3)n2)c1	i	i	i
C[C@@H]1CN([C@@H](C)CO)C(=O)c2cccc(NC(=O)CCCCCC(=O)Nc3ccccc3N)c2O[C@H]1CN(C)Cc1ccc2c(c1)OCO2	i	nt	117
C[C@H](CO)N1C[C@H](C)[C@@H](CN(C)Cc2ccc(C(F)(F)F)cc2)Oc2c(NC(=O)C3CCCCC3)cccc2C1=O	i	nt	99.4
CN(C)/C=C/C(=O)c1ccc2c(c1)CCO2	i	nt	110
Cc1ccc(S(=O)(=O)Nc2ccc3c(c2)C(=O)N([C@H](C)CO)C[C@H](C)[C@@H](CN(C)Cc2ccc(Cl)c(Cl)c2)OCCCC[C@@H](C)O3)cc1	nt	i	i
Cc1c(O)c(-c2ccccc2)c(=O)n(-c2ccccn2)c1-c1ccccc1	i	nt	i
COC(=O)c1ccc2c(c1)N(C)S(=O)(=O)/C(=C\Nc1ccc(Cl)cc1)C2=O	i	nt	i
Brc1ccccc1-c1nc2ccccc2c2nc3ccccc3n12	i	nt	i
C[C@@H]1CN([C@H](C)CO)C(=O)Cc2cc(NC(=O)Nc3ccc(F)cc3)ccc2O[C@@H]1CN(C)Cc1ccc(C(=O)Nc2ccccc2N)cc1	i	nt	97
Cc1cc(-c2ccc3ccccc3n2)nc2ccc3ccccc3c12	i	nt	i
Cc1ccc(OCC(O)Cn2cnc3ccccc32)cc1 (stereo unspecified)	i	i	i
